# Source: PubChem BioAssay (several laboratories)
# EBV LMP1 NFkB – EBV LMP1-driven NF-kappaB luciferase reporter inhibitors, primary screen, cell-based, luminescence, single point; 350,000 compounds, 0.69% hits; LMP1-induced NF-kappaB luciferase reporter cells; AID 504558, 2011; inhibition, % at 12.5 µM; in the data active = inhibition above about 41%;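 also: 0% = neutral control wells and 100% = reference inhibitor control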
# TROY signal inh – inhibitors of TROY-driven NF-kB signaling, primary screen, Q293 LMP1-TROYcd cells, NF-kB luciferase, uHTS; AID 1347056, 2019; 360,000 compounds, 0.98% hits; Q293 LMP1-TROYcd NF-kB luciferase reporter, 4 h; inhibition, % at 10 µM;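 active = compounds whose plate-normalised and pattern-corrected inhibition of the luciferase reporter signal at the single screening dose is 50% or more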
# HIF-2a inh – HIF-2a reporter inhibitors, primary screen, luminescence, 786-0 RCC cells | 786-0 RCC cells HIF-2a reporter, luciferase luminescence, overnight | inhibition, % at 18.8 µM | 360,000 compounds, 0.72% hits | AID 624352, 2012;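 active = inhibition of the luminescence signal of 40% or more relative to plate controls, in a single-dose primary screen at 18.75 µM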
# MITF TRPM1 inh – inhibitors of MITF-dependent TRPM1 promoter reporter, primary screen, cell-based, SK-MEL-5, single point, luciferase; SK-MEL-5 TRPM1 promoter luciferase, 24 h; inhibition, % at 12.5 µM; 330,000 compounds, 0.83% hits; AID 488899, 2010;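 active = mean inhibition across replicates of 60% or more, whatever share of single replicates reaches that level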
# Peg3 prom inh – Peg3 promoter-driven luciferase inhibitors, primary screen, cell-based, HeLa, luciferase luminescence. HeLa PEG-Prom luciferase reporter, overnight. inhibition, % at 20 µM. 360,000 compounds, 1.7% hits. AID 588405, 2011;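 active = inhibition of at least 50% at 20 µM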
# TWEAK-Fn14 inh – inhibitors of TWEAK-Fn14 signaling, primary screen, luciferase reporter cells, uHTS; inhibition, % at 10 µM; 360,000 compounds, 2% hits; TWEAK-stimulated Fn14 reporter cells, luciferase luminescence, 8 h; AID 1159606, 2016; in the data active = inhibition above about 50%
# The depositor's hits bear a star; / = no result shown. Rows were chosen to be rich in hits. Some 4% of all compounds tested hit in one or more screens of this group.
SMILES,EBV LMP1 NFkB,TROY signal inh,HIF-2a inh,MITF TRPM1 inh,Peg3 prom inh,TWEAK-Fn14 inh
O=S(=O)(c1ccc(-c2csc(Nc3ccc(Br)cc3)n2)cc1)N1CCCC1,8.1,36.3,16.2,29.4,31.4,60.9*
Cc1cc(C)n2nc(C(=O)N3CCCC(Nc4ccc(F)c(F)c4)C3)cc2n1 (stereo not given),1.6,-1.3,18.4,-17.5,10.1,4.5
COc1cccc(OC)c1NC(=O)CN(C)S(=O)(=O)c1ccc2c(c1)OCCO2,0.2,-4.5,1.2,-6.4,4.4,-4.6
O=C(Cc1cccc(NC(=O)C2CCCN(C(=O)CCc3ccccc3)C2)c1)Nc1ccc(C(=O)N2CCCCC2)cc1 (stereo not given),3.2,1.0,-0.9,-5.3,-5.5,-6.3
Cc1ccccc1Cn1nnc(-c2ccc3c(c2)OCO3)n1,-35.2,-74.9,-254.3,-62.8,-231.9,79.5*
COc1ccc(Nc2cc(C)c3cc([N+](=O)[O-])ccc3n2)cc1,-7.4,-13.2,-133.3,2.2,-85.7,50.8*
CC(C)NCC(O)COc1cccc2ccccc12 (stereo not given),51.8*,-1.6,-13.5,6.6,8.4,-25.3
CCOC(=O)N1CCc2cc(OC)c(OC)c3c2c1cc1cc(OC)c(OC)cc13,0.5,15.0,-28.3,22.2,50.8*,54.0*
Cc1ccc(Sc2cc(C(=O)NCCN(C)C)c3ccccc3n2)cc1,11.9,3.0,14.5,-24.5,2.7,-10.2
O=C(COC(=O)C1CC2CCCC(C1)C2=O)Nc1cccc(F)c1 (stereo not given),3.4,7.0,8.0,-1.3,-1.1,5.5
Cc1cc2c3c(c1)C(C)(c1ccccc1)CC(C)(C)N3C(=O)C21C(C#N)=C(N)OC2=C1C(=O)CC(C)(C)C2 (stereo not given),-16.1,18.5,11.7,-1.7,47.1,34.6
COc1ccccc1C(=O)NC(CCSC)C(=O)NCc1ccncc1 (stereo not given),-1.0,-4.2,9.8,/,10.0,-15.8
O=[N+]([O-])c1cc(-c2nnc(Nc3ccc(O)cc3)c3ccccc23)ccc1N1CCOCC1,13.1,28.6,2.8,5.5,52.4*,39.2
CCN(C(=O)COC(=O)C(c1ccccc1)c1ccccc1)c1c(N)n(Cc2ccccc2)c(=O)[nH]c1=O,5.5,-2.2,13.7,/,-0.9,5.8
CCCCCCCCCn1c2c(c(=N)c3c1CCC3)CCCC2,28.7,50.7*,27.5,91.6*,104.2*,56.7*
COc1ccc(C(CNC(=O)C(CCSC)NC(=O)c2ccccc2Cl)N2CCCCC2)cc1 (stereo not given),71.4*,5.2,-1.6,-1.5,-8.2,13.3
COc1ccc(-c2cc3c(=O)n(CC(=O)NCc4ccc(Cl)cc4)ncn3n2)cc1,-48.0,-33.1,8.7,-13.7,8.5,-48.2
COc1ccc(/C=C/C(=O)N2CCN(c3ccccc3)CC2)cc1S(=O)(=O)N1CCOCC1,8.9,13.7,8.4,6.0,15.2,27.3
COc1cc2nc(N3CCNCC3)nc(N)c2cc1OC,-25.9,-23.4,10.1,35.6,73.6*,-171.7
CC1(C(=O)NS(=O)(=O)c2cccc(OC(F)F)c2)CCN1C(=O)Cc1ccsc1 (stereo not given),/,1.3,8.4,/,-1.6,2.1
O=C(Nc1ccccc1)c1cc2n(n1)C(C(F)(F)F)CC(C1CC1)N2 (stereo not given),-40.8,-31.9,-75.1,-1.4,-50.3,-4.8
CC(C)(C)NC(=O)NC(=O)CN1C(=O)NC(c2ccccc2)(c2ccccc2)C1=O,-5.7,-5.2,5.6,10.2,1.0,14.3
Cc1ccccc1C(=O)N1CCC(C(=O)NC(C)c2ccc(-n3ccnc3)cc2)CC1 (stereo not given),5.3,2.9,14.1,8.5,3.3,14.9
C(=C\c1ccccc1)/CN1CCN(C(c2cccs2)c2nnnn2-c2ccc3c(c2)OCCO3)CC1 (stereo not given),/,11.8,-6.1,/,6.9,42.8
CN(CCc1ccccc1)C(=O)c1ccc(NC(=O)Cc2ccc([N+](=O)[O-])cc2)cc1,9.4,15.4,-8.0,28.7,21.8,5.2
SMILES,EBV LMP1 NFkB,TROY signal inh,HIF-2a inh,MITF TRPM1 inh,Peg3 prom inh,TWEAK-Fn14 inh
Cc1ccc(CS(=O)Cc2ccc(C(=O)N3CCN(c4cccc(C)c4C)CC3)o2)cc1 (stereo not given),-0.1,57.0*,14.7,/,18.1,12.5
COc1cc(CC(=O)N2CCc3ccccc32)cc(OC)c1OC,2.4,15.1,11.3,8.8,4.4,10.4
CCC1=C(c2cc(OC)c(OC)c(OC)c2)C2(CCCC2)C(=O)O1,-1.8,-6.6,3.5,3.2,8.5,-10.7
CCOC(=O)c1c(C)nc2c(c1-c1cc(OC)ccc1OC)C(=O)CC(C)(C)C2,10.3,-2.6,30.1,-6.9,8.6,-15.9
Cc1ccc(-c2nn3cnnc3c3ccccc23)cc1,6.3,14.0,16.9,-19.7,19.4,-15.7
COc1ccc2sc(-c3ccccc3OC)c(-c3ccc(OCCN(C)C)cc3)c2c1,-23.1,11.3,-19.1,27.6,89.0*,-76.0
Cc1ccc(S(=O)(=O)Nc2ccc(Cl)cc2)cc1NC(=O)c1cc2c(s1)CCCC2,-6.1,61.8*,7.7,15.6,11.9,72.4*
CCCCC[n+]1ccn(C2=C([O-])c3ccccc3C(=O)/C2=N\S(=O)(=O)c2ccc(Cl)cc2)c1,-0.8,9.1,1.0,78.3*,10.0,15.7
CC(C)CC(OC(=O)c1ccco1)C(=O)NC1CCCC1 (stereo not given),-4.0,18.6,11.8,-3.9,24.9,19.1
COc1ccc(-c2[nH]ncc2/C=C(/C#N)C(=O)NC2CCCCCC2)cc1,-5.3,25.5,19.2,-3.5,50.2*,22.0
Cc1cc2nc(-c3ccc(SCC(=O)Nc4nccs4)nc3)[nH]c2cc1C,-11.1,-21.8,-155.2,74.1*,14.3,-46.2
S=C(NCCCN1CCOCC1)N1CCN(c2nc(-c3ccccc3)cs2)CC1,9.8,13.6,1.2,8.1,-3.6,-2.8
O=[N+]([O-])c1cccc(-c2cc(-c3cc(Br)ccc3O)[nH]n2)c1,4.8,32.8,-184.9,-3.7,-73.2,83.7*
CC1(C)Cc2ccccc2C2=NNC(=O)C2=N1,6.8,-12.7,33.7,95.9*,49.9,16.1
O=C(N/N=C/c1c(O)ccc2ccccc12)c1cccnc1,50.8*,1.0,-10.0,49.3,51.8*,-4.6
CCOC(=O)N1CCN(Cc2c(F)cccc2Cl)CC1,-3.0,2.9,3.9,12.7,-11.9,-10.8
CCN(CC)c1ccc(N2C(=O)CSC2=S)cc1,-9.3,-10.3,9.5,8.4,13.3,71.7*
COc1cc(C2NC(=O)c3ccccc3O2)cc(OC)c1OC (stereo not given),11.7,-6.5,6.8,0.1,5.8,-3.8
O=C1OCCC1Sc1nnc(-c2ccc(Br)cc2)o1 (stereo not given),22.8,-1.7,46.8*,11.7,27.8,59.3*
OCc1cccc[n+]1Cc1ccccc1,2.6,59.5*,21.3,-6.4,10.4,-1.2
